Screening data: PubChem, Broad Institute
A selection follows.
aSyn 5UTR act = Activators via SNCA 5'UTR binding, MLPCN; actives 7.1% (n = 300,000); activity score, % (tested at 7.5 µM), hits read low; alpha-synuclein 5'UTR reporter, activators screen; in the data active means activity score below about -60%
A number is an active result.

Results for COc1cccc(OCc2cc(C(=O)NC3CCOCC3)no2)c1 ?
aSyn 5UTR act: -139

How did CC(C)(C)c1ccc(NC(=O)c2c(F)cccc2Cl)cc1 do in these assays?
aSyn 5UTR act: -101

How did Cc1ccc(NC(=O)Nc2cnccn2)cc1Cl do in these assays?
aSyn 5UTR act: -74

What do the screens show for `Cc1ccc(-c2nc(-c3cccnc3)no2)c(C)c1`?
aSyn 5UTR act: -92

How did CCC(=O)Nc1nc2ccccc2n1Cc1ccccc1Cl do in these assays?
aSyn 5UTR act: inactive

Results for Cc1ccc(C(=O)Nc2ncccc2O)o1 ?
aSyn 5UTR act: -84.2

Results for COc1ccc(-c2nc3ccccn3c2CN2CCN(c3ccccc3F)CC2)cc1 ?
aSyn 5UTR act: -76

How did Cc1ccc(NC(=O)c2ccc(C(C)(C)C)cc2)cc1[N+](=O)[O-] do in these assays?
aSyn 5UTR act: -159.5

What do the screens show for `CNc1c(N)c(=O)oc2ccccc12`?
aSyn 5UTR act: -74

What do the screens show for `c1ccc(-c2cnnc(N3CCOCC3)n2)cc1`?
aSyn 5UTR act: -110

Results for CC(/C=C/c1ccc(N(C)C)cc1)=N\N=C1\NC(=O)CC(C(=O)Nc2ccccc2)S1 (configuration not stated) ?
aSyn 5UTR act: -73

How did CCc1ccc(NC(=O)c2nc(S(=O)(=O)Cc3ccccc3)ncc2Cl)cc1 do in these assays?
aSyn 5UTR act: inactive

What do the screens show for `O=C(NCc1cccs1)c1cc2c(s1)CCCC2`?
aSyn 5UTR act: -142

Results for Cn1c(SCc2ccccc2)nnc1-c1cnccn1 ?
aSyn 5UTR act: -131

How did Cc1ccc(F)cc1NCC(=O)Nc1ccc(Br)cc1 do in these assays?
aSyn 5UTR act: -146

Results for CCn1c2ccccc2c2cc(Nc3cc(C)nc4ncnn34)ccc21 ?
aSyn 5UTR act: inactive

How did Cc1ccc(-c2cc(C(=O)NCc3cccs3)no2)cc1 do in these assays?
aSyn 5UTR act: -122

How did Clc1ccc(-c2nc(Cc3ccccc3)no2)cc1 do in these assays?
aSyn 5UTR act: -141

What do the screens show for `CC(C)N(C(=O)CSc1ncnc2sc(-c3ccccc3)cc12)C(C)C`?
aSyn 5UTR act: -88

Results for Cc1cc(O)ccc1Nc1nc(-c2cccs2)cs1 ?
aSyn 5UTR act: -101

Results for Cn1ccc(NC(=O)Nc2ccc(Cl)cc2Cl)n1 ?
aSyn 5UTR act: -112

How did Cc1ccc(NC(=O)Nc2ccccc2)nc1 do in these assays?
aSyn 5UTR act: -119.4

Results for CCNC(=S)Nc1ccc2c(c1)oc1ccccc12 ?
aSyn 5UTR act: -165

Results for COc1ccc(C(=O)N/N=C/c2ccc(SC)cc2)cc1 ?
aSyn 5UTR act: -65

Results for Cc1sc2ncn(/N=C/c3ccco3)c(=O)c2c1C ?
aSyn 5UTR act: -67

How did CC(=O)C1=C(C)NC(SCC(=O)c2cc(Cl)ccc2Cl)=C(C#N)C1c1ccco1 (configuration not stated) do in these assays?
aSyn 5UTR act: -129.6

How did Cc1cccc(-c2nsc(SCC(=O)Nc3ccc4c(c3)OCO4)n2)c1 do in these assays?
aSyn 5UTR act: -96

What do the screens show for `CCOCc1nnc(NC(=O)c2cccc(OC)c2)s1`?
aSyn 5UTR act: -96

What do the screens show for `CC(=O)Oc1ccc(/C=C2/Oc3ccccc3C2=O)cc1`?
aSyn 5UTR act: -75

How did C/C(=N\Nc1ccccn1)c1cccs1 do in these assays?
aSyn 5UTR act: -147.9

Results for Cc1ccc(N=Nc2[nH]c3ccccc3c2O)cc1 ?
aSyn 5UTR act: -79.9

Results for Cn1ncc2c(O/N=C(\N)c3ccc(C(C)(C)C)cc3)ncnc21 ?
aSyn 5UTR act: inactive

Results for Cc1ccc(C(=O)Nc2cccc(C(F)(F)F)c2)cc1NC(=O)c1cnnc2ccccc12 ?
aSyn 5UTR act: inactive

Results for O=C(O)/C=C/C(=O)c1ccc2c(c1)CCc1ccccc1-2 ?
aSyn 5UTR act: -111

Results for COCC(C)n1c(SCc2cc(=O)n3cc(C)ccc3n2)nc2ccccc2c1=O (configuration not stated) ?
aSyn 5UTR act: inactive

How did COc1ccc(/C=C2\SC(=S)N(Cc3cccnc3)C2=O)cc1C do in these assays?
aSyn 5UTR act: -126.6

What do the screens show for `O=C(NCCn1cc(SCc2ccccc2F)c2ccccc21)c1c(F)cccc1F`?
aSyn 5UTR act: -62

Results for COc1ccccc1OCC(=O)Nc1nc(C)c(C)s1 ?
aSyn 5UTR act: -83.0

How did COc1ccc(C2CC2C(=O)c2ccccn2)cc1 (configuration not stated) do in these assays?
aSyn 5UTR act: -73

Results for CC(=O)c1ccc(Nc2nc(C)cc(C)n2)cc1 ?
aSyn 5UTR act: -126

What do the screens show for `O=C(Cc1ccc2c(c1)CCCC2)Nc1ccc2ccccc2c1`?
aSyn 5UTR act: -160.5

What do the screens show for `CCN1C(=O)C(=Cc2cccc(OC)c2Oc2ccc([N+](=O)[O-])cc2[N+](=O)[O-])SC1=S`?
aSyn 5UTR act: inactive

Results for CC1CC2(C)Oc3ccccc3CC2C(C)C1CNCCCN(C)C (configuration not stated) ?
aSyn 5UTR act: inactive

Results for COc1ccc(C(=O)Nc2ccc3c(c2)OCCO3)cc1[N+](=O)[O-] ?
aSyn 5UTR act: -94

What do the screens show for `COc1ccc(OC)c(S(=O)(=O)ON2C(=O)c3ccccc3C2=O)c1`?
aSyn 5UTR act: -90.3

What do the screens show for `CC1CCC(NC(=O)c2cccc(S(=O)(=O)N3CCN(c4ccc(F)cc4)CC3)c2)CC1` (configuration not stated)?
aSyn 5UTR act: -72.1

Results for COc1ccc(N2C(=S)N(C(=O)c3ccccc3)C(=Nc3ccccc3)C2=Nc2ccccc2)cc1 ?
aSyn 5UTR act: -120

Results for CCCC(=O)Nc1ccc(-c2csc(N/N=C\c3ccncc3)n2)cc1 ?
aSyn 5UTR act: -116

Results for CCOc1cccc2cc(-c3csc(NC(=O)CCC(=O)NCCCN4CCC(C)CC4)n3)c(=O)oc12 ?
aSyn 5UTR act: -76

Results for O=C(Nc1ccccn1)c1onc2c1CCCC2 ?
aSyn 5UTR act: inactive

What do the screens show for `Nc1nnnn1/N=C/C=C/c1ccccc1`?
aSyn 5UTR act: -115

How did CCCc1cc(C(=O)NCc2cccs2)no1 do in these assays?
aSyn 5UTR act: -141

How did CCCCOc1cccc(-c2cc(C(=O)NNC(=S)NCC)c3ccccc3n2)c1 do in these assays?
aSyn 5UTR act: -69

How did Cn1c(COc2ccc(F)cc2)nc2ccccc21 do in these assays?
aSyn 5UTR act: -121

How did CCC1CCCCN1c1nc(-c2cccc(OC)c2O)nc2ccccc12 (configuration not stated) do in these assays?
aSyn 5UTR act: -98

What do the screens show for `CS(=O)(=O)n1nc(-c2ccc(Cl)cc2)nc1SCc1ccccc1`?
aSyn 5UTR act: -112

What do the screens show for `Cc1ccc2nc(SC(C)C(=O)N3CCCC3)[nH]c2c1` (configuration not stated)?
aSyn 5UTR act: -75.4

Results for CC(C)(C)c1cnnn1-c1ccc(NC(=O)c2ccc3c(c2)OCO3)cc1 ?
aSyn 5UTR act: -86

Results for Cc1ccc(-c2nnc(NC(=O)c3ccco3)s2)cc1 ?
aSyn 5UTR act: -84

What do the screens show for `Cc1ccc(C(=O)Oc2ccc(/C=C3\C(=N)N4N=C(N5CCOCC5)SC4=NC3=O)cc2)cc1`?
aSyn 5UTR act: -62

How did COc1ccc(C(=O)CC(=O)c2ccc(F)cc2)cc1 do in these assays?
aSyn 5UTR act: -165

How did COc1ccc(/C=C/c2n[nH]c(=O)c(C#N)c2C)cc1 do in these assays?
aSyn 5UTR act: -70.7

Results for CCOC(=O)N1CCN(C(=O)c2cc(COc3ccc(OC)cc3Cl)on2)CC1 ?
aSyn 5UTR act: -62

How did CCn1nccc1C(=O)Nc1ccc(C)c(C)c1 do in these assays?
aSyn 5UTR act: -177.6

What do the screens show for `Cc1ccc(-c2cc(C(=O)NCCCN3CCCC3)c3ccccc3n2)cc1C`?
aSyn 5UTR act: -63

What do the screens show for `Cc1csc2ncc(C(=O)Nc3cccc(C(F)(F)F)c3)c(=O)n12`?
aSyn 5UTR act: -128
